# Source: PubChem
# Rows were chosen to be rich in hits. Some 18% of all compounds tested hit in one or more screens of this group.
# DT40 TDP1 CPT = qHTS for Inhibitors of human tyrosyl-DNA phosphodiesterase 1 (TDP1): qHTS in cells in presence of CPT; Potency, µM (series often up to 46.2 µM), for inactives: top-dose activity change, negative = growth inhibition, most hits filed as inhibitors; actives 12% (n = 420,000); AID 686979, 2013; chicken DT40 Tdp1-/-;hTDP1 cells + 20 nM CPT, ATP luminescence, 48 h; also: potency is read from the fitted curve at half-maximal effect; % is scaled to controls: 0 for no effect and ±100 for the full control effect; nearly all actives have a fitted effect of over 55% in size
#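 Chicken DT40 Tdp1-/- cells stably complemented with human TDP1 were seeded at 400 cells/well in medium containing 20 nM camptothecin, exposed to pin-transferred compounds, and grown at 37 °C for at least 48 hr. Viability was read as ATP luminescence.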
# IL1B secr inh = qHTS for Inhibitors of Inflammasome Signaling: IL-1-beta AlphaLISA Primary Screen. THP-1 LPS/ATP IL-1B secretion, AlphaLISA, 16 h; hits give low values. activity change, % at 57.5 µM. actives 4.7% (n = 360,000). AID 743279, 2014; in the data active = activity change below about -50%; inconclusive = mostly about -30% to -49%; also: % is scaled to controls: 0 for no effect and ±100 for the full control effect
#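 THP-1 cells pretreated 1 hr with compounds (up to 57.5 uM final), then stimulated with LPS (250 ng/mL final) plus ATP (1.25 mM final); secreted IL-1B measured by AlphaLISA after 16 hr, decreased signal indicating inhibition.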
# TDP1 block = qHTS Assay for Inhibitors of Tyrosyl-DNA Phosphodiesterase (TDP1); Tyrosyl-DNA phosphodiesterase 1 (Homo sapiens), Q9NUW8; recombinant TDP1, AlphaScreen DNA substrate cleavage; Potency, µM (series often up to 130 µM), for the others: top-dose activity change, negative = inhibition, hits mostly inhibitors; actives 0.28% (n = 350,000); AID 485290, 2010; also: potency is read from the fitted curve at half-maximal effect; % is scaled to controls: 0 for no effect and ±100 for the full control effect; nearly all actives have a fitted effect of over 40% in size
# Target sequence (Q9NUW8 whole entry, looked up): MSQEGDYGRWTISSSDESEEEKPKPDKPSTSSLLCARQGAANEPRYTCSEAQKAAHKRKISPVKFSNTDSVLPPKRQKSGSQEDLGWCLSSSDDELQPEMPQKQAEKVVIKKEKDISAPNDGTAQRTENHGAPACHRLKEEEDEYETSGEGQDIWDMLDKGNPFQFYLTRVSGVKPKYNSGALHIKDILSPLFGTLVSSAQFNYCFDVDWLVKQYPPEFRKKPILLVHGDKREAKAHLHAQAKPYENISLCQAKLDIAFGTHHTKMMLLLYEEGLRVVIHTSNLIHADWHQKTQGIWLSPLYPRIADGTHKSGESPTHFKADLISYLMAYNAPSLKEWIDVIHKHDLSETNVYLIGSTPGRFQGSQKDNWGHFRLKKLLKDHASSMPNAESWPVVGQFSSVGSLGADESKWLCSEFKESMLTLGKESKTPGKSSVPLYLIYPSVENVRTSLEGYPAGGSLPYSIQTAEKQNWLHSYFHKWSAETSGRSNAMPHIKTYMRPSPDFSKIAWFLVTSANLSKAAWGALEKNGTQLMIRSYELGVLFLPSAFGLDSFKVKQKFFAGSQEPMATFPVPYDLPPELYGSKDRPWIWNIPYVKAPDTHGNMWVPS
#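 Steps: enzyme plus compound, 15 min RT; add biotin/phosphotyrosine-FITC oligonucleotide (15 nM final), react 5 min; add donor/acceptor beads (10 ug/ml final), 10 min; read AlphaScreen. Tdp1 at 1 nM final.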
# HepG2 viability = qHTS for Inhibitors of TGF-b: Cytotox Counterscreen; HepG2 CAGA-GFP viability, ATP luminescence, 18 h; Potency, µM (series often up to 46.1 µM), for inactives: at the highest dose activity change, negative = cytotoxicity, hits mostly cytotoxic; actives 0.76% (n = 410,000); also: potency is read from the fitted curve at half-maximal effect
#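 CellTiter-Glo luminescence gave cytotoxicity after 18 hours at 37 degrees C. The cells were HepG2 CAGA-GFP in 1% FBS DMEM, stimulated with 500 pg/mL TGF-beta after compound addition. %Activity was normalised to no-cell wells (complete cell-killing) and DMSO (no toxicity), and curves were fitted and classified.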
# TDP1 cell noCPT = qHTS for Inhibitors of human tyrosyl-DNA phosphodiesterase 1 (TDP1): qHTS in cells in absence of CPT | DT40 Tdp1-/- hTDP1 cells, no CPT, ATP luminescence, 48 h | Potency, µM (doses to about 46.2 µM), for the others: at the top dose activity change, negative = growth inhibition, actives largely listed as inhibitors | actives 15% (n = 420,000); also: potency is read from the fitted curve at half-maximal effect; % is scaled to controls: 0 for no effect and ±100 for the full control effect; nearly all actives have a fitted effect of over 55% in size
#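 Luminescent ATP content (CellTiter-Glo) served as the growth readout. Knockout chicken DT40 cells expressing human TDP1 were exposed to compounds without camptothecin for a minimum 48 hr at 37 °C.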
# TGFb SMAD3 inh = qHTS for Inhibitors of TGF-b | Potency, µM (top dose mostly 46.1 µM), without a hit: top-dose activity, negative = inhibition, most hits filed as inhibitors | AID 588855, 2011 | actives 1.2% (n = 410,000) | HepG2 CAGA-GFP TGF-b/SMAD3 reporter, GFP fluorescence, 18 h; TGF-beta stimulated, 500 pg/mL final; also: potency is read from the fitted curve at half-maximal effect; % is scaled to controls: 0 for no effect and ±100 for the full control effect; nearly all actives have a fitted effect of over 65% in size
#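 HEPG2 CAGA-GFP cells (1000/well, DMEM with 1% FBS) were pre-incubated 2 h at 37 degrees C, given compound by pin tool, then stimulated with TGF-beta at 500 pg/mL final for 18 h before per-cell GFP fluorescence imaging.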
# An asterisk follows results filed as active; ? = inconclusive; / = no result shown; [ ] = another dose, or the depositor's remark. Unless noted, calls follow the shape of the dose curve; as a rule, active = well fitted curve in the direction sought with a large enough effect; inconclusive = small, poorly fitted or top-dose-only effect, or another doubt; inactive = no such curve, though single readings can be large; an effect the other way counts as inactive or inconclusive.
SMILES,DT40 TDP1 CPT,IL1B secr inh,TDP1 block,HepG2 viability,TDP1 cell noCPT,TGFb SMAD3 inh
COc1cc(/C=N/N2CCN(C3c4ccccc4-c4ccccc43)CC2)ccc1O,25.9µM*,0.0,2.1%,-64.3%,23.1µM*,?
CCCOc1c(Br)cc(C(=O)OCC(=O)NC(=O)c2cccn2C)cc1OC,?,-11.4,-2.8%[56.1 µM],-54.1%,?,2.2%
O=C(Cc1cccc([N+](=O)[O-])c1)Nc1ccc(C(=O)N2CCCCC2)cc1,?,?,2.2%,8.3%,?,?
CCN(CC)C(=O)c1sc(NC(=O)c2c(OC)cccc2OC)c(C#N)c1C,15.2%,0.0,5.8%,-6.2%,-5.6%,-5.6%
Cn1ccc2c(N3CCC3)cc3c(c21)C1CCC3O1 (stereo unspecified),-11.5%,5.7,/,-3.0%,?,-3.2%
O=C(O)c1cccc(-n2cccc2/C=C/[N+](=O)[O-])c1,-14.1%,47.6,/,6.0%,-19.9%,-0.8%
COc1cccc(C(=O)OCC(=O)N2CCc3ccccc3C2)c1,-6.6%,19.7,0.3%,-18.8%,-9.2%,0.7%
COc1ccc(S(=O)(=O)NC(CC(=O)NCCc2ccc(OC)c(OC)c2)c2ccco2)cc1 (stereo unspecified),-20.7%,-22.0,3.1%,9.1%,?,-42.9%
Cc1cccc(N2CCN(C(=O)CNC(=O)c3ccccc3)CC2)c1C,-10.9%,-2.1,/,-21.5%,?,0.0%
CC(C)C(NS(=O)(=O)c1cccc2nsnc12)C(=O)Nc1nccs1 (stereo unspecified),-3.6%,27.0,/,-5.3%,6.6%,-11.4%
Cc1cccc(OCC(=O)Nc2nc3ccc([N+](=O)[O-])cc3s2)c1C,25.9µM*,-9.2,2.0%,3.1%,?,-6.0%
CCCCC[C@H](C)N1C[C@@H](COCc2ccccc2)Oc2cc(N3CCC[C@H]3COC)ccc2S1(=O)=O,?,0.5,/,/,18.4µM*,/
O=C(COCc1cc(-c2cccs2)on1)Nc1ccc(OC(F)(F)F)cc1,-17.9%,/,0.0%,-16.4%,-19.4%,-11.5%
CCN(CC)CCN1CCN(c2cncc(-c3ccc4ccccc4c3)n2)CC1,11.6µM*,-59.5*,/,12.6µM*,16.4µM*,?
Cc1cc(C(=O)N/N=C/c2cccc([N+](=O)[O-])c2)c(C)n1-c1ccccc1,?,-16.0,2.7%,9.0%,23.1µM*,5.5%
O=C(NCCc1ccncc1)c1ccc2nc(Cc3cccc(Cl)c3)oc2c1,1.2%,-5.6,3.1%,-9.2%,-24.5%,-3.9%
FC(F)(F)c1nnc2c(Sc3ccccc3)nc3ccc(Cl)cc3n12,0.651µM*,-69.5*,-2.0%,-38.6%,0.581µM*,-21.1%
O=C(COc1ccc(F)cc1F)Nc1cccnc1,-6.0%,-29.2,0.8%,1.9%,12.6%,0.4%
O=C(NNc1nc2ccc(F)cc2s1)c1cccc(F)c1,11.6µM*,35.1,-3.5%,-59.5%,?,12.6µM*
CN(Cc1ccccc1)C(c1cc2ccccc2o1)c1nnnn1C(C)(C)C (stereo unspecified),?,-7.5,/,/,18.4µM*,/
CCCCC(=O)Nc1ccc(S(=O)(=O)N2CCCCC2c2cccnc2)cc1 (stereo unspecified),18.4µM*,0.0,4.2%,-13.7%,13µM*,?
Cc1nc2nc(NC(=O)c3ccco3)[nH]n2c(=O)c1C,3.4%,8.6,3.5%,-0.7%,15.2%,-1.2%
